Results: the supplement of paper PMC10849652
Of roughly 7,900 targets only a part is listed; those with a hit were picked by preference. About 0.6% of all pairs of compound and target were hits.

Tests used:
Assay in all cases: log2 fold change, soluble protein after heating vs DMSO (PISA); higher = thermal stabilisation; K562 cells, 10 uM, 30 min; active = over 0.2 and 3.5 SD of the protein, either way, in both replicates (recomputed)
[1] = compound: Cc1sc2c(c1C)C(c1ccc(Cl)cc1)=N[C@@H](CC(=O)OC(C)(C)C)c1nnc(C)n1-2
Summary of the method: (§1)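 Quantification of soluble protein used TMTpro 16plex LC-MS/MS, with channel sums equalised. Samples were the supernatant after 21,000xg for 90 min of pooled aliquots from K562 cells (2×10^6 cells/mL) treated with 10 μM compound for 30 min, heated for 3 min over 48°C-58°C, and extracted in PBS with 0.5% NP-40 at 4°C. Values, from duplicates, describe thermal stability against control samples on a log2 fold-change scale.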

[2] = compound: C1=CC=C(C=C1)[C@H](COC2=CC3=C(C=C2)NC(=O)N3)NC(=O)C4=CC=CN(C4=O)CC5=CC(=C(C=C5)F)F
Summary of the method: as §1

[3] = compound: CC1=C2C(=CC=C1)N=C(N(C2=O)C3=CC=CC=C3C)CN4C=NC5=C(N=CN=C54)N
Summary of the method: as §1

[4] = compound: CC1=C(SC2=C1C(=N[C@H](C3=NN=C(N32)C)CC(=O)N)C4=CC=C(C=C4)Cl)C
Summary of the method: as §1

[5] = compound: c1ccc([C@@H]2C[C@H]2NC2CCNCC2)cc1
Summary of the method: as §1

Measured: log2 fold change

BRAF, A0A2R8Y8E0
inactive: [1] 0.162

APOBEC3G (UniProt Q9HC16)
inactive: [2] 0.089 | [3] 0.436 | [1] 0.147

ADD3 isoform 2 (UniProt Q9UEY8)
UniProt Q9UEY8, sequence (Q9UEY8 whole entry, looked up): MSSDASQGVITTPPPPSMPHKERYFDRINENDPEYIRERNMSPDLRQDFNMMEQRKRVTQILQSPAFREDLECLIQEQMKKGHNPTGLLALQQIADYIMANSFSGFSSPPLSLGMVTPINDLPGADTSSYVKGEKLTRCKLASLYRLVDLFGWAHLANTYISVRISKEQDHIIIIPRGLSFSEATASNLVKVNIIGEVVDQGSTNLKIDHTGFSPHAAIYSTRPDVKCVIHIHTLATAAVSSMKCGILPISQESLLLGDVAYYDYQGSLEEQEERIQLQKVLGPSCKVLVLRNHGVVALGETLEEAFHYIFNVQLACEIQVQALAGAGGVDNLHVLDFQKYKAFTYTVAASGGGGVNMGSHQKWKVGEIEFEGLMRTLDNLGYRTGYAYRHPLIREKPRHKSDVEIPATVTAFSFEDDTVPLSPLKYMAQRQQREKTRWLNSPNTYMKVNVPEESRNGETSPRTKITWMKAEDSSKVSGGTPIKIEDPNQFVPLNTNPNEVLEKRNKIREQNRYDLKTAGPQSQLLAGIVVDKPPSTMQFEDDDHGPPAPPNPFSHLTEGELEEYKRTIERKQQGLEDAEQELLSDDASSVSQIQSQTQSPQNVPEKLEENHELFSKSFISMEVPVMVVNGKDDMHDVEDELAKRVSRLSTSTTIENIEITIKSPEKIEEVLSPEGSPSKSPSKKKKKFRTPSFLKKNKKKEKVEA
inactive: [4] -0.075 | [3] -0.038 | [1] 0.007 | [5] 0

ACTBL2 (UniProt Q562R1)
inactive: [2] -0.444 | [3] -0.201

AUNIP isoform 2 (UniProt Q9H7T9)
UniProt Q9H7T9, sequence (Q9H7T9 whole entry, looked up): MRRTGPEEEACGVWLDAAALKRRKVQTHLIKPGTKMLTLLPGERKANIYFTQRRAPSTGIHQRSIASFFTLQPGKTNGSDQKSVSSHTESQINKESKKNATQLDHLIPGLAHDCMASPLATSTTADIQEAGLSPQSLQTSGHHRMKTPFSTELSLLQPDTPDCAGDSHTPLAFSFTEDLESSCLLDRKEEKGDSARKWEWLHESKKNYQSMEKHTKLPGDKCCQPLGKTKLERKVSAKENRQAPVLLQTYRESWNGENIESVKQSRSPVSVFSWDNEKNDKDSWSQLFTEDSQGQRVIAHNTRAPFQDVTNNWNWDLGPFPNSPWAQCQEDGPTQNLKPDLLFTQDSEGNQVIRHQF
inactive: [4] 0.031 | [3] 0.086 | [1] -0.001 | [5] -0.014

ATP2A3 isoform 2 (UniProt Q93084)
inactive: [2] -0.01 | [4] 0.035 | [3] 0.036 | [1] -0.002 | [5] 0.01

ACSL6 isoform 1 (UniProt Q9UKU0)
inactive: [2] 0.012 | [3] 0.29 | [1] -0.009

APAF1 (UniProt O14727)
UniProt O14727, sequence (O14727 whole entry, looked up): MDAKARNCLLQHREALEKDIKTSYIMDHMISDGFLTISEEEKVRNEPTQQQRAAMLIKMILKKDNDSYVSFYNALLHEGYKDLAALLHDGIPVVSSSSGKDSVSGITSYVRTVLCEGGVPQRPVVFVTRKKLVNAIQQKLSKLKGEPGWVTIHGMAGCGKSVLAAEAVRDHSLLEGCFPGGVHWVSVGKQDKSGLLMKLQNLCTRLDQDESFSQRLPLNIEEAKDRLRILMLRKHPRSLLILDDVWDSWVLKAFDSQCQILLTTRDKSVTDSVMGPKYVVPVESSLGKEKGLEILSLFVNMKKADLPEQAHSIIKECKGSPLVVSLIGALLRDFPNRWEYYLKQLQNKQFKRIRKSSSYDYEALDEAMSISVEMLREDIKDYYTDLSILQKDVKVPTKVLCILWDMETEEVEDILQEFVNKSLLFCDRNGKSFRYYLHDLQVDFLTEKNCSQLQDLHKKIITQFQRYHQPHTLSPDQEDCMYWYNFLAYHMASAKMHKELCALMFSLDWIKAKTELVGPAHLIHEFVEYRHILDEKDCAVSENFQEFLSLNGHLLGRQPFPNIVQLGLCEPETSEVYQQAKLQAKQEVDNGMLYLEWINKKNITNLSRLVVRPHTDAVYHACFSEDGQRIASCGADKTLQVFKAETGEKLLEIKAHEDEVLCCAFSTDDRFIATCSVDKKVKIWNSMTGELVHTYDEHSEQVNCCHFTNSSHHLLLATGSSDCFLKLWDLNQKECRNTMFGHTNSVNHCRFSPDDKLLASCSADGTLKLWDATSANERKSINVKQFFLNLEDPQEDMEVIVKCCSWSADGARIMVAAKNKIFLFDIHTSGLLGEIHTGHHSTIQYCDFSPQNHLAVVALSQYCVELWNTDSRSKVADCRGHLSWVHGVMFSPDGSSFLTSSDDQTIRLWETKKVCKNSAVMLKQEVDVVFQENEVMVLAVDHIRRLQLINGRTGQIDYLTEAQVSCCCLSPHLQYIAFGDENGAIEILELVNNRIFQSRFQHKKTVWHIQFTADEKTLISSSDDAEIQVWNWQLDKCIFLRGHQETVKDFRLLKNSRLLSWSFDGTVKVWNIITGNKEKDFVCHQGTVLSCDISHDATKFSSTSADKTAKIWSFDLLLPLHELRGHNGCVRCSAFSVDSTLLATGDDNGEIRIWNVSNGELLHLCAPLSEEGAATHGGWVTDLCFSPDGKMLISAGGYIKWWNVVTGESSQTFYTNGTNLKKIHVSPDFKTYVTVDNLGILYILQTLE
inactive: [4] 0.031 | [3] 0.112 | [5] 0.055

AGAP3 isoform 4 (UniProt Q96P47)
inactive: [2] -0.08 | [4] -0.023 | [1] -0.006 | [5] 0.05

AKNA (UniProt Q7Z591)
inactive: [4] 0.071 | [5] 0.206

BAIAP2 isoform 4 (UniProt Q9UQB8)
inactive: [4] 0.029 | [1] -0.206 | [5] 0.151

BAD (UniProt Q92934)
UniProt Q92934, sequence (Q92934 whole entry, looked up): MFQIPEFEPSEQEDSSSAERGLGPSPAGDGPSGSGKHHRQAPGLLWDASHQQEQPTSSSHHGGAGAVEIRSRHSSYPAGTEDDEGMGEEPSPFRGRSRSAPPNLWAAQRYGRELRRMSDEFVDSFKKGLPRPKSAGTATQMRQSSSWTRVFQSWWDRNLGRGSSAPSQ
inactive: [2] -0.001 | [4] -0.042 | [3] -0.086 | [5] 0.032

AARSD1 (UniProt Q9BTE6)
inactive: [2] -0.081 | [4] -0.267 | [5] -0.068

ACTR3B (UniProt Q9P1U1)
inactive: [3] -0.002 | [1] 0.173

ADPRH (UniProt P54922)
inactive: [2] -0.035 | [3] 0.344 | [1] -0.121

AIF1 (UniProt P55008)
inactive: [2] -0.114 | [3] 0.04

ABCA4 (UniProt P78363)
UniProt P78363, sequence (P78363 whole entry, looked up): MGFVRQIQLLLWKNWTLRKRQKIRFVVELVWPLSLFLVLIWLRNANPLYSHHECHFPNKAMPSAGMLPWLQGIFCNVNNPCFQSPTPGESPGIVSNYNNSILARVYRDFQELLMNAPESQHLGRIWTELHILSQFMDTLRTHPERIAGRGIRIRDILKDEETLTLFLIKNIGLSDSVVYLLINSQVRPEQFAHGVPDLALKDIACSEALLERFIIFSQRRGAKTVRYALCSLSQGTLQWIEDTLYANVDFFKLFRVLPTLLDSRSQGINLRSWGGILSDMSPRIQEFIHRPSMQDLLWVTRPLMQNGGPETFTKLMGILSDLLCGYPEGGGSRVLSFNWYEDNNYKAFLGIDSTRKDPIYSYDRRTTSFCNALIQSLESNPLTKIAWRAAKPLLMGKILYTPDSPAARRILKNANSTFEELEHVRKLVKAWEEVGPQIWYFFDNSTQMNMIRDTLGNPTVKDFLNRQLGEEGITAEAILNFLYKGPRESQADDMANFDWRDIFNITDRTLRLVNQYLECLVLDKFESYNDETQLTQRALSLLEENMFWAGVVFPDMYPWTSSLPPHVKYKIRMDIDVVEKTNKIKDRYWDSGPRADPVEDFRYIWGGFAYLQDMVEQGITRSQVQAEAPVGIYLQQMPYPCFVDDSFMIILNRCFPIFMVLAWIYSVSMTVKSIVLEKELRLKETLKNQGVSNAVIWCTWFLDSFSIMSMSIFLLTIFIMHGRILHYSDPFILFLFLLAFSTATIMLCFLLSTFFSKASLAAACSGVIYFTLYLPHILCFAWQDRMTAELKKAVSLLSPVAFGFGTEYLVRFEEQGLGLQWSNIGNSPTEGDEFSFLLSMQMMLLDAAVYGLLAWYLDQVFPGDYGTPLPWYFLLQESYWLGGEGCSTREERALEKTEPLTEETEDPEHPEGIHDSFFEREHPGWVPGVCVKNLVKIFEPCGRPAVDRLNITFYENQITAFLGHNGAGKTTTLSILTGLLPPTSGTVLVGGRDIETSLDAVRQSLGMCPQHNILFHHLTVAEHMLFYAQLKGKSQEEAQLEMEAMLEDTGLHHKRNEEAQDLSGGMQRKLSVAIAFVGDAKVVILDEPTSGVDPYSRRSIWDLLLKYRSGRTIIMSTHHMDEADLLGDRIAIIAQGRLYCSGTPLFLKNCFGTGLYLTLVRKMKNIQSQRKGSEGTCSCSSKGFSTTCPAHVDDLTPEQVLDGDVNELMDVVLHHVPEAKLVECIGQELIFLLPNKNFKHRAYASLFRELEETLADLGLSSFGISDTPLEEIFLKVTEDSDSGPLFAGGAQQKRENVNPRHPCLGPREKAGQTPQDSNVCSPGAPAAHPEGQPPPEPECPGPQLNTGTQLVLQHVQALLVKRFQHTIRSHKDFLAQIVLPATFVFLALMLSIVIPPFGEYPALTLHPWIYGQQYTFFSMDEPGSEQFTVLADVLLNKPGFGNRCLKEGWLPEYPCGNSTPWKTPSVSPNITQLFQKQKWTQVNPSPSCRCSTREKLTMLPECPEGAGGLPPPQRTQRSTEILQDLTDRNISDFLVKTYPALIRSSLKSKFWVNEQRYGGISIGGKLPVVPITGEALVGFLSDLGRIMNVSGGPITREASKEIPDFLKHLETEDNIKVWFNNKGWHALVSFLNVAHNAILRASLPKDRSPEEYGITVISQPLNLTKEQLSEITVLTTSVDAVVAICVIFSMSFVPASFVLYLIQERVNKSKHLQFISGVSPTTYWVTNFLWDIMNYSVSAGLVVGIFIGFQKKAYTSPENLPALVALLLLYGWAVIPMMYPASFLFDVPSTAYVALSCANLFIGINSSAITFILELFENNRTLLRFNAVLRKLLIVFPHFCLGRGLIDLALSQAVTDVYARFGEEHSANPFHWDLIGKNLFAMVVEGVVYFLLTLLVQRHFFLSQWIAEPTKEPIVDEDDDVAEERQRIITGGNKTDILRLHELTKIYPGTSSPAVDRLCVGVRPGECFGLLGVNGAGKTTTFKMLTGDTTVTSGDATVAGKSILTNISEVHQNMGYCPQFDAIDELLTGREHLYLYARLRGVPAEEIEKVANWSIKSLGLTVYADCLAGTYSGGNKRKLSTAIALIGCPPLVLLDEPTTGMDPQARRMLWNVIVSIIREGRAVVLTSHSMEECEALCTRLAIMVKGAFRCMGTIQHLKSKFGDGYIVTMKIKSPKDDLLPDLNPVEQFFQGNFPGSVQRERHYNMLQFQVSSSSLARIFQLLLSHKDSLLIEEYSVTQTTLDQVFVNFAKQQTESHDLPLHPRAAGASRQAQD
inactive: [2] 0.174 | [4] 0.297 | [1] 0.03 | [5] -0.128

AZI2 (UniProt Q9H6S1)
inactive: [2] 0.034 | [3] -0.047 | [1] 0.136

AHSA1 (UniProt O95433)
UniProt O95433, sequence (O95433 whole entry, looked up): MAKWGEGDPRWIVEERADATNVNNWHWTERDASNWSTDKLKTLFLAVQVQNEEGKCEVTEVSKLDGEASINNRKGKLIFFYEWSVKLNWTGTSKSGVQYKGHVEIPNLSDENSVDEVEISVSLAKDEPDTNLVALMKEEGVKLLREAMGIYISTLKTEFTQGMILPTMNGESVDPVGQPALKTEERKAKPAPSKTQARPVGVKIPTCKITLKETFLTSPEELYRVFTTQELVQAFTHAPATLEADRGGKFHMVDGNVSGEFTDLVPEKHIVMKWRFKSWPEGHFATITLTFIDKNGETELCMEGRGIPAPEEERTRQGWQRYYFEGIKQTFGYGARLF
inactive: [2] -0.035 | [4] 0.063 | [3] 0.015 | [1] -0.024 | [5] -0.003

AMD1 (UniProt P17707)
inactive: [2] -0.021 | [3] 0.168 | [1] -0.164

ARMC8 isoform 6 (UniProt Q8IUR7)
inactive: [2] 0.053 | [3] 0.088
